Shown are actives, neighbours in structure and some others; about 2.8% of the full set was active somewhere.
Pol eta inh = qHTS for Inhibitors of Polymerase Eta; recombinant Pol eta, fluorescent DNA replication assay; Potency, µM (doses to about 114 µM), hits mostly inhibitors; 1.2% of 390,000 active; AID 588591, 2011; DNA polymerase eta (Homo sapiens), Q9Y253
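Fluorescent replication assay: 50 nM final substrate added after a 15 min room-temperature compound preincubation with 10 nM enzyme. Signal taken at 0 min and again at 10 min.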
Pol beta inh = qHTS Assay for Inhibitors of DNA Polymerase Beta. P06746. Pol beta primer extension/strand displacement, fluorescence kinetic. Potency, µM (doses to about 114 µM), most hits filed as inhibitors. 1.3% of 340,000 active. AID 485314, 2010
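Pol beta (10 nM) was preincubated with compound for 15 min at room temperature. The reaction was then started with 50 nM substrate and read immediately and after a further 10 min at room temperature.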
Pol kappa inh = qHTS for Inhibitors of Polymerase Kappa. DNA polymerase kappa (Homo sapiens), Q9UBT6. purified Pol kappa, fluorescent DNA synthesis assay, 10 min. Potency, µM (series often up to 107 µM), usual class: inhibitors. 0.53% of 400,000 active. AID 588579, 2011
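Kinetic fluorescence readout at 0 and 10 min followed reaction start with substrate at 50 nM final. Beforehand, enzyme (10 nM Pol kappa) stood 15 min with compound at room temperature; buffer-only wells were negative controls.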
Pol iota inh = qHTS for Inhibitors of Polymerase Iota; DNA polymerase iota (Homo sapiens), Q9UNA4; 1% of 390,000 active; Pol iota fluorescent replication assay, 10 min; Potency, µM (titrated, usually from 115 µM), usual class: inhibitors; AID 588590, 2011
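Pol iota at 10 nM preincubated 15 min with compounds at room temperature; reaction started with fluorescent substrate, 50 nM final. Fluorescence read kinetically at 0 and 10 min; buffer-only wells as negative control.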
PI5P4K alpha inh = qHTS for Inhibitors of phosphatidylinositol 5-phosphate 4-kinase (PI5P4K) | Phosphatidylinositol 5-phosphate 4-kinase type-2 alpha (Homo sapiens), P48426 | PI5P4Kalpha enzyme, ADP-Glo luminescence, 60 min; hits give low values | max response, % | 1.2% of 330,000 active | AID 652105, 2013; active = max response of -50% or lower; inconclusive = between -30% and -50%; inactive = -30% or higher; note: value at the top dose of about 77 µM
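Compounds were pin-transferred onto PI5P4Kalpha and substrate in HEPES pH 7.4 buffer with EGTA, CHAPS and 5% DMSO. ATP (5 microM final) started the reaction, which ran 60 minutes at room temperature before ADP-Glo detection.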
WRN helicase inh = qHTS for Inhibitors of WRN Helicase. Bifunctional 3'-5' exonuclease/ATP-dependent helicase WRN (Homo sapiens), Q14191. WRN helicase unwinding, fluorescent forked duplex, kinetic. Potency, µM (highest dose often 114 µM), usual class: inhibitors. 0.46% of 360,000 active; note: nearly all actives have a fitted effect of over 55% in size
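Primary qHTS, 1536-well format. 20 nM WRN + compound, 15 min RT; start with 100 nM forked fluorophore/quencher duplex, 2 mM ATP (final); kinetic read ex 525/em 598 nm.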
Hits are given with their value; - = inactive; ? = inconclusive; . = no result shown; [ ] = another dose, or the depositor's remark. Unless noted, calls come from the whole dose curve; as a rule, active = well fitted curve in the direction sought with a large enough effect; inconclusive = small, poorly fitted or top-dose-only effect, or another doubt; inactive = no such curve, though single readings can be large; an effect the other way counts as inactive or inconclusive.

SMILES	Pol eta inh	Pol beta inh	Pol kappa inh	Pol iota inh	PI5P4K alpha inh	WRN helicase inh
Cc1ccc(C(C)C)cc1OCC(=O)Nc1ccc(-n2cnnn2)cc1	-	.	-	-	-	-
CN(CC(=O)Nc1ccc(Cl)cc1)C(=O)CCc1ccccc1	-	-	-	89.1µM	-	-
COc1cc(/C=C/c2[nH]c(=O)[nH]c(=O)c2[N+](=O)[O-])cc(OC)c1O	-	-	-	-	-88.0	-
COc1cc(OC)c(OC)cc1/C=N/Nc1ncnc2c1[nH]c1ccccc12	-	-	-	-	-	-
COC(=O)CC#N	-	.	-	-	-	-
COc1ccc(CC(=O)N/N=C\c2cc(Br)c(O)c(Br)c2)cc1	?	?	-	-	-67.8	-
Cc1ccccc1CS(=O)(=O)CCC(=O)NCCCN1CCN(c2ccccc2F)CC1	-	-	-	-	-	-
CCCSc1nc2sc3c(c2c(=O)[nH]1)CCN(Cc1ccccc1)C3	?	39.8µM	-	-	-	-
COC1CCN(Cc2c(C(=O)N3CCc4ccccc4C3)nc3ccc(Cl)cn23)CC1	-	-	-	-	-	-
COc1cccc(-n2c(=O)c3sc4ccccc4c3n(CC(=O)NC3CCCCC3)c2=O)c1	-	-	-	-	.	.
Cc1ccc2nc(Nc3ccc(F)cc3)c3nncn3c2c1	-	32µM	-	-	-	-
Cc1ccc(S(=O)(=O)NC(=O)c2ccc(F)cc2)c(C)c1	-	-	-	-	-	-
CCCCN=Cc1c(C)[nH]n(-c2ccccc2)c1=S	-	-	-	-	-	-
CC1CCN(c2c(NCc3ccc(C(=O)NCCc4ccc(Cl)cc4)cc3)c(=O)c2=O)CC1	-	31.6µM	-	?	-	-
Cc1c(CCNC(=O)c2c(F)cccc2F)sc2nc(-c3ccc(F)cc3)nn12	.	-	-	-	.	.
O=C(/C=C/c1ccco1)Nc1cccc2cccnc12	28µM	40µM	28µM	6.3µM	-82	?
CCOC(=O)N1CCc2c(sc(NC(=O)c3ccc(S(=O)(=O)N4CCCC4)cc3)c2C#N)C1	-	-	-	-	-82	-
COc1ccccc1C(=O)NNC(=O)c1ccc2ccccc2c1	-	-	89µM	-	-	-
CC(Nc1ccccc1N1CCCCC1)C(=O)N1CCc2ccccc21 (stereo unspecified)	-	-	-	-	-	-
O=[N+]([O-])c1cc2no[n+]([O-])c2cc1N1CCCCC1	16µM	.	?	?	-80	?
O=S(=O)(O)c1ccc(NN=Cc2ccccc2O)cc1	31.6µM	.	-	?	-	-[11.6 µM]
COC(=O)C1CCN(C(=O)COC(=O)c2cc(-c3ccccc3)nc3ccc(OC)cc23)CC1	39.8µM	.	-	20µM	-	-[11.6 µM]
Cc1ccnc(NC(=O)CCC(=O)c2cccs2)c1	?	.	?	20µM	?	-
O=C1Nc2ccccc2Nc2ccccc21	-	-	-	-	-	-
CCCn1c(/C=C/c2ccccc2)nc2ccccc21	-	-	-	-	.	-
CC(=O)N(CCC(Cc1ccccc1)c1ccco1)Cc1ccco1 (stereo unspecified)	50µM	?	?	?	?	-
CCNC(=O)C1CCN(c2nnc(C)c3c(C)n(-c4ccc(OC)cc4)nc23)CC1	-	-	-	-	.	.
C=C(C(=O)O)C1CCC2(C)CCCC(C)(O)C2C1 (stereo unspecified)	-	?	-	?	-	-

High-throughput results as filed in PubChem BioAssay.
